Measurements from PubChem BioAssay.
Results with a measured potency or affinity are listed apart. Activity calls are given as the source filed them. Cut-off not given; nearly all actives show IC50 up to about 0.91 µM.

The compounds below were run against Calcium-dependent protein kinase 4 (Plasmodium falciparum (isolate 3D7)) (UniProt Q8IBS5) (assay: PfCDPK4 kinase inhibitors, biochemical, TCAMS library (AID 1159588)). Conditions: recombinant PfCDPK4, Kinase-Glo ATP depletion luminescence.
Chain of Calcium-dependent protein kinase 4 (Plasmodium falciparum (isolate 3D7)) (Q8IBS5 whole entry, looked up): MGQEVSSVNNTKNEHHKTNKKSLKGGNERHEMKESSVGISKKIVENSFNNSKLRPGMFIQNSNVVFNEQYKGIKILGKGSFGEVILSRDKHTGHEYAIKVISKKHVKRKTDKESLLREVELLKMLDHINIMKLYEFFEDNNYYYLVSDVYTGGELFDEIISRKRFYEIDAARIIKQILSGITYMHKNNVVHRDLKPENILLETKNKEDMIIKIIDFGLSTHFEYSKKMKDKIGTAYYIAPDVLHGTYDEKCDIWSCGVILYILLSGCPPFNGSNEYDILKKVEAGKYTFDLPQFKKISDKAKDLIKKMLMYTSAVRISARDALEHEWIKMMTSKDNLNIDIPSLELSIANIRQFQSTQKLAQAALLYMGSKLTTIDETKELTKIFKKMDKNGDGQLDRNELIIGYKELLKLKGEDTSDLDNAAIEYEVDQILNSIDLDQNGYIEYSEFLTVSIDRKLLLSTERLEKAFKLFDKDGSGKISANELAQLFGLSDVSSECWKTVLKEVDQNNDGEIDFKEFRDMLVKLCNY
With `O=C(Nc1ccc(Cl)cc1)Nc1cccc(-c2cccc(-c3nc4ccc(F)cc4[nH]3)c2)c1` the outcome was “inactive”. For `c1cncc(CCNCc2cccc(-c3csc(-c4nc5ccccc5[nH]4)c3)c2)c1`, the outcome was “inactive”. For `COC(=O)c1cccc(NC(=O)NC2CCN(c3ccnc(NCc4ccc(F)cc4)n3)CC2)c1`, the outcome was “inactive”. With `Cc1cc(=O)c(-c2ccc(Oc3cccc(OC(F)(F)F)c3)cc2)c(C)[nH]1` the outcome was “inactive”. `COc1ccc(-c2csc(NC(=O)CCC(=O)O)n2)cc1OC` was tested, and the outcome was “inactive”. For `COc1nc2c(CCN3CC[C@H](NCc4cc(C#N)c5c(c4)CCO5)[C@H](O)C3)ccnc2cc1F`, the outcome was “inactive”. In the case of `O=C(/C=C/c1ccc(Cl)c(Cl)c1)NCCCCCN1CCC(CCNC(=O)/C=C/c2ccccc2F)CC1`, the outcome was “inactive”. In the case of `COc1ccc(NC(=O)Nc2ccc(-c3ccncc3)c(C(F)(F)F)c2)cc1N1CCN(C)CC1`, the outcome was “inactive”. `CCOC(=O)c1cccc(N/C(N)=N/c2nc(C)cc(NCCc3ccccc3)n2)c1` was tested, and the outcome was “inactive”. `CC(C)OC(=O)c1ccc(NC(=O)N[C@@H](Cc2ccc(O)cc2)C(=O)NC2C[C@H]3CC[C@@H](C2)N3Cc2ccccc2)cc1` (stereo not given in full) was tested, and the outcome was “inactive”. In the case of `O=C(Nc1ccc(F)cc1)c1ccc(C(=O)NC2CCN(CC3CCCCC3)CC2)cc1`, the outcome was “inactive”. In the case of `CC(C)C[C@H](NC(=O)c1cc2ccccc2s1)C(=O)N[C@H]1CCN(Cc2ccc(OC[C@@H]3CCCN3C)c(Cl)c2)C1`, the outcome was “inactive”. `CC(C)Cn1c2ccccc2c2nc3nc(N)nc(N)c3nc21` was tested, and the outcome was “inactive”. For `O=C(/C=C/c1ccc(Cl)c(Cl)c1)NCCCCCN1CCC(NC(=O)c2ccc(F)cc2F)CC1`, the outcome was “inactive”. `CN1CCCN(Cc2cccc(-c3cccc(NC(=O)c4cccc(Cl)c4)c3)c2)CC1` was tested, and the outcome was “inactive”. In the case of `Cc1cc(C(=O)NCc2ccc(-c3c(C)noc3C)cc2)n(-c2ccc(Cl)cc2)n1`, the outcome was “inactive”. With `CC(=O)NCCNCc1cccc(C(=O)NCc2cccc(C(F)(F)F)c2)c1` the outcome was “inactive”. With `CC(=NN=C(N)N)c1ccc2ccc3ccccc3c2c1` the outcome was “inactive”. In the case of `CCCNC(=O)Nc1cc2cc(-c3cccc(CN4CCCCC4)c3)ccc2n2c(C)nnc12`, the outcome was “inactive”. With `CC(CCc1ccccc1)NCC(O)c1ccc2c3c(cccc13)C(=O)N2C` (stereo not given) the outcome was “inactive”. In the case of `Cc1cc2c(cc1C(F)(F)F)N(C(=O)Nc1cc(C(=O)NCCN(C)C)cc(C(F)(F)F)c1)CC2`, the outcome was “inactive”. `CN1CCN(c2ccnc3ccc(NC(=O)Cc4ccc5ccccc5c4)cc23)CC1` was tested, and the outcome was “inactive”. With `N#Cc1ccc(CN2CCC(NC(=O)c3ccc(-c4nnc(-c5cccc6ccccc56)o4)cc3)CC2)cc1` the outcome was “inactive”. In the case of `COc1cc(Cc2cnc(N)nc2N)cc(OCCCCCC(=O)O)c1OC`, the outcome was “inactive”. `COc1ccc(CNCc2cccc(-c3cccc(-c4nc5ccc(F)cc5[nH]4)c3)c2)cc1` was tested, and the outcome was “inactive”. For `CC(=O)Nc1cccc(CN(Cc2ccc(-c3ccc(CNCc4cccnc4)cn3)cc2)C(=O)Cc2cccnc2)c1`, the outcome was “inactive”. In the case of `COc1ccc(NC(=O)Nc2cccc(-c3ccc(-c4nc5c(C)cccc5[nH]4)s3)c2)cc1`, the outcome was “inactive”. With `Cc1ccc(C2CCN(CCCCNC(=O)c3ccc(NC(=O)c4ccc(Cl)cc4)cc3)CC2)c(C)c1` the outcome was “inactive”. For `COC(=O)c1cccc(NC(=O)NC2CCN(c3ccnc(Nc4ccc(F)cc4)n3)C2)c1` (stereo not given), the outcome was “inactive”. In the case of `Cc1nc2ccc3ccc(CN(C)c4ccc(C(=O)N[C@@H](CCC(=O)O)C(=O)O)cc4)cc3c2c(=O)[nH]1`, the outcome was “inactive”. In the case of `COc1ccc2nccc([C@@H](O)CN3CCC(NCc4cc5sccc5nc4C(F)(F)F)CC3)c2c1`, the outcome was “inactive”. In the case of `O=C(Nc1ccc(S(=O)(=O)N2CCOCC2)cc1)c1cc(-c2cc(Cl)ccc2O)n[nH]1`, the outcome was “inactive”. With `COc1ccc(S(=O)(=O)N2CCOCC2)cc1NC(=O)c1cc2ccccc2o1` the outcome was “inactive”. In the case of `CC1(C)N=C(N)N=C(N)N1OCCc1ccccc1`, the outcome was “inactive”. In the case of `CCOC(=O)NC1=NC(C)(C)N(OCCCOc2cc(Cl)c(Cl)cc2Cl)C(NC(=O)OCC)=N1`, the outcome was “inactive”. In the case of `N#Cc1ccc2[nH]cc(-c3cn4cc(SC5CCCC5)ccc4n3)c2c1`, the outcome was “inactive”. `COc1ccc(C2CC(=O)C3=C(C2)NC(C)=C(C(=O)OC2CCCC2)C3c2cccc(O)c2)cc1` (stereo not given) was tested, and the outcome was “inactive”. `O=C(C=Cc1ccc(Cl)c(Cl)c1)NCCCCCN1CCCC(CCCNC(=O)[C@@H]2C[C@H]2c2ccccc2)C1` (stereo not given in full) was tested, and the outcome was “inactive”. `O=C(/C=C/c1ccc(Cl)c(Cl)c1)NCCCCCN1CCC(NC(=O)Nc2ccc(F)c(Cl)c2)CC1` was tested, and the outcome was “inactive”. `COc1cc(NC(=O)Nc2ccc([N+](=O)[O-])cc2OC)c(OC)cc1Cl` was tested, and the outcome was “inactive”.
